# Source: PubChem
# Most compounds without a hit are left out; they make up all but 4.3% or so of the library.
# SMARCA2 activ = increases SMARCA2 function in MMTV reporter cells. activation, % at 9.1 µM. 1% of 370,000 active. MG213 cells, MMTV-luciferase reporter, dexamethasone, overnight; in the data active = activation above about 7.8%;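 note: 0% = vehicle wells and 100% = reference activator wells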
# esBAF inh = blocks esBAF chromatin remodeling in mouse ES cells; 2% of 350,000 active; Bmi1-luciferase knock-in reporter, 24 h; 100% = twice the neutral-well signal; reporter increase, % at 12.5 µM; in the data active = activation above about 40%; inconclusive = no clear call, values can overlap the other calls;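 note: 0% = median of the plate's neutral control wells and 100% = double that signal; a rise in the Bmi1 reporter signal indicates esBAF inhibition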
# Wnt bcat act = activates Wnt/beta-catenin signaling in a reporter cell assay; activation, % at 9.35 µM; AID 743398; activator, plate reader; 1.2% of 300,000 active; in the data active = activation above about 30%, passing the limit was not always enough; inconclusive = no clear call, values can overlap the other calls;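 note: 0% = neutral control wells and 100% = positive control wells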
# AF4-AF9 inh = blocks AF4 peptide binding to human AF9; inhibition, % at 10 µM; AID 651704; P42568; 0.47% of 350,000 active; AlphaScreen, biotin-AF4 peptide binding to FLAG-AF9;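 active = every replicate reaching a set inhibition limit, whatever the replicate mean, cut at about 25% in these data; inconclusive = mean inhibition reaches that limit but some replicates miss it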;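 note: 0% = plate neutral control median and 100% = total signal loss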
# Target sequence (P42568 whole entry, looked up): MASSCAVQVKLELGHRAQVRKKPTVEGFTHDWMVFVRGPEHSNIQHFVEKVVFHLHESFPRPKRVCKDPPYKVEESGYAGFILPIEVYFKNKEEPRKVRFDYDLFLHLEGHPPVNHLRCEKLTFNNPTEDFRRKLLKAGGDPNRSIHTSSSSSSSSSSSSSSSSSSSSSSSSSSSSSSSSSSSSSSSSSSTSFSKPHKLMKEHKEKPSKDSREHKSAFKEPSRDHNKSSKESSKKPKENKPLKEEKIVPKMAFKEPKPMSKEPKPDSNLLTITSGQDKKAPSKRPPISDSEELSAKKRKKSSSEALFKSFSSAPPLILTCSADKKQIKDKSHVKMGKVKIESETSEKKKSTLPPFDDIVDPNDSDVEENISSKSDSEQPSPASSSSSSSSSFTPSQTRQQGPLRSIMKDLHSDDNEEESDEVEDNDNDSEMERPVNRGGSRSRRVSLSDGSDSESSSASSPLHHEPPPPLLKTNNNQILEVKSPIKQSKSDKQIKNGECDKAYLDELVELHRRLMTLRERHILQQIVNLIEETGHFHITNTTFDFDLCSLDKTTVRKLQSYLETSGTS
# FGF22 binding-1 = shifts melting point of recombinant human FGF22; AID 651658; recombinant FGF22 thermal shift, SYPRO orange fluorescence; percent of sucrose octasulfate shift, DMSO zero; activity (Tm shift, normalised), % at 9.99 µM; 1.5% of 340,000 active;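 active = mean Tm shift, scaled 0 neutral to 100 positive control, at about 1.3% or above, every replicate too, limit read from the data; inconclusive = no clear call, values can overlap the other calls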
# MITF act = activators of MITF-driven TRPM1 promoter activity in SK-MEL-5 cells; SK-MEL-5 TRPM1-promoter luciferase, 24 h; % of positive control, neutral wells = 0; activation, % at 12.5 µM; 0.75% of 300,000 active;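 active = mean activation of at least 80% with every replicate also reaching 80%; inconclusive = mean reaches 80% but some replicate falls short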;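 note: 0% = neutral control wells and 100% = parthenolide positive control wells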
# FGF22 binding-2 = binds human FGF22 shifting its melting temperature; AID 720646; recombinant FGF22 thermal shift, SYPRO orange fluorescence; thermal shift activity, °C (ΔTm) at 38 µM; 2% of 1,000 active; shares compounds with FGF22 binding-1;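 active = fitted rise in melting shift crosses a set limit at or below the top valid dose tested; inconclusive = flat fit at mid-level activity, or a poor quality fit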
# FGF22 TSA DP = FGF22 (human) binding by thermal shift | shares compounds with FGF22 binding-1 | 50 tested, under 10 active | Tm shift (activity), % at 38 µM | Thermal shift assay, SYPRO orange, melting temperature shift;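 active = compounds whose fitted dose curve of melting temperature shift rises past a set threshold within the tested doses; inconclusive = flat curve at moderate activity, or poor curve fit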
# TSA no protein = shows thermal shift signal without protein, FGF22 counter-screen. AC50, µM (top dose mostly 38 µM). 2% of 1,000 active. shares compounds with FGF22 binding-1. compound-only SYPRO orange thermal shift counter-screen, no protein. AID 743019;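 active = rising signal whose fitted curve reaches the 0.54 level within the top valid dose, showing a melting point, actives reach about 13 µM in these data; inactive = the rest, including activity in the opposite direction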; note: value is where the raw curve crosses a fixed level and not half-maximal
# * marks the source's active call; other numbers are inactive results; i = inactive; ? = inconclusive; · = not tested or not shown; [ ] = dose if it differs, or a comment.
SMILES,SMARCA2 activ,esBAF inh,Wnt bcat act,AF4-AF9 inh,FGF22 binding-1,MITF act,FGF22 binding-2,TSA no protein,others
CC(C)N(Cc1ccccc1)C(=O)COC(=O)C1CCN(c2ccc(C(F)(F)F)cn2)CC1,-2,7,·,-1,1.5*,0,-0.009,i,
C[C@@H]1CN([C@H](C)CO)C(=O)c2cccc(NC(=O)c3cnccn3)c2O[C@@H]1CN(C)C(=O)Nc1cccc2ccccc12,·,0,·,-1,1,·,·,·,
Cc1ccccc1-n1ncc2c1CC(C)(C)CC2NC(=O)C1CCC1 (stereo not drawn),-1,10,8,1,1.4*,2,0.088,i,
CNC[C@@H]1Oc2ccc(NC(=O)C3CC3)cc2CC(=O)N([C@H](C)CO)C[C@H]1C,·,-5,·,0,0,·,·,·,
Cc1cccc(OCc2nc(C#N)c(NCCN(C)C)o2)c1,4,3,-4,-4,0,6,·,·,
O=C(Cc1c[nH]c2ccccc12)N1CCN(S(=O)(=O)c2cccc(Cl)c2Cl)CC1,-3,13,0,6,2.9*,0,-0.22,i,
COc1ccc(C2=NN(c3ccccc3)C(c3cn(CCC(=O)O)nc3-c3ccccc3)C2)cc1 (stereo not drawn),1,·,1,-3,2.3*,-2,0.065,i,
CO[C@@H]1CN(C)C(=O)c2ccc(NC(=O)c3ccc(F)cc3)cc2OC[C@H](C)N(C(=O)CC2CC2)C[C@@H]1C,·,1,·,-1,0,·,·,·,
CCc1ccc(N2CC(C(=O)OCC(=O)Nc3ccc(C(C)=O)cc3)CC2=O)cc1 (stereo not drawn),0,2,2,-7,1.9*,0,-0.51,i,
Cc1ccc(S(=O)(=O)N(C)/N=C/c2ccc(N(C)C)cc2)cc1,1,14,-1,0,20*,-2,0.16,i,
C/C=C/c1ccc([C@@H]2[C@@H](CO)N[C@@H]2CN(C)S(=O)(=O)c2ccccc2)cc1,·,-1,·,·,·,·,·,·,
CCN1CCc2c(sc(NC(=O)c3ccc(S(=O)(=O)N(CC)c4ccccc4)cc3)c2C(N)=O)C1,-1,1,-2,1,28*,-17,0.017,i,
C[C@H]1CN([C@@H](C)CO)C(=O)c2cc(-c3cccc(F)c3)cnc2O[C@H]1CN(C)CC1CCOCC1,·,-2,·,-3,0,·,·,·,
C[C@H]1CN([C@@H](C)CO)C(=O)c2cc(N(C)C)ccc2O[C@H]1CN(C)Cc1ccncc1,·,0,·,-3,0,·,·,·,
COC12CC(=O)C(C(C)=O)=C(O)C1(C)c1c(O)c(C)c(O)c(C(C)=O)c1O2 (stereo not drawn),6,2,0,-1,1.4*,·,0.14,i,
O=C(c1cccc(F)c1)N1C[C@H]2[C@@H](c3ccccc31)[C@@H](CO)N2C(=O)c1ccccn1,·,-8,·,-2,3.3*,·,-0.048[42 µM],i,
Cc1ccc(C(=O)CSc2nc(C)cc(C)c2C(N)=O)cc1,2,4,-1,-23,0,12,·,·,
O=C(N/N=C/c1ccncc1)c1cc2ccccc2o1,-4,·,·,0,1.8*,6,0.023,i,
CC1CSc2nc3sc4c(c3c(=O)n21)CCCC4 (stereo not drawn),3,?,·,·,·,29,·,·,
CO[C@H]1CN(C)C(=O)c2cc(NS(=O)(=O)c3ccc(C)cc3)ccc2OC[C@@H](C)N(C(=O)NC(C)C)C[C@@H]1C,·,-4,·,-3,1.2*,·,-0.021,i,
COc1cc(C2C(C#N)=C(N)Oc3n[nH]c(-c4cccnc4)c32)cc(Br)c1O (stereo not drawn),2,-12,-3,3,1.8*,-6,0.28,i,
O=C(C[C@H]1CC[C@H]2[C@@H](COC[C@@H](O)CN2C(=O)C2CC2)O1)NCc1ccncc1,·,-2,·,-2,6.3*,·,0.012[42 µM],i,
O=C(O)c1ccc(N/N=C/c2ccncc2)cc1,2,·,8,1,0,-8,·,·,
O=C(Nc1ccc(F)c(F)c1)c1cccnc1,3,4,·,·,·,23,·,·,
O=C(Nc1cccc(-c2cnc3ccccc3n2)c1)c1ccncc1,2,·,2,2,1.3*,6,0.065,i,
SMILES,SMARCA2 activ,esBAF inh,Wnt bcat act,AF4-AF9 inh,FGF22 binding-1,MITF act,FGF22 binding-2,TSA no protein,others
CCN(C(=O)c1ccc2c(Cl)c3c(nc2c1)CCC3)c1ccc(C)c(C)c1,-3,-4,-3,5,0,-2,·,·,
OC[C@H]1[C@@H]2c3ccccc3NC[C@@H]2N1Cc1ccccc1Cl,·,2,·,4,1.4*,·,0.23[42 µM],i,
COCC#Cc1ccc2c(c1)O[C@@H](CN(C)C(=O)c1ccccc1)[C@H](C)CN([C@H](C)CO)S2(=O)=O,·,6,·,1,-1,·,·,·,
Cc1noc(C)c1NC(=O)N(C)C[C@H]1Oc2ccc(NS(=O)(=O)c3cn(C)cn3)cc2C(=O)N([C@@H](C)CO)C[C@@H]1C,·,4,·,-3,0,·,·,·,
Cc1nn(-c2ccccc2)c(C)c1/C=N/NC(=O)c1cc(-c2cccs2)[nH]n1,-2,·,-6,1,1.6*,-20,-0.17,i,
Cc1ccccc1-c1ccccc1[C@H]1[C@@H](CO)N(C(=O)c2ccc(F)cc2)[C@H]1C#N,·,·,·,-1,1,·,·,·,
C=CCOc1ccc2c(c1)C(=NO)c1cc(OCC=C)ccc1-2,-4,29,-2,-70,14*,35,-0.1,i,
N#C[C@@H]1[C@H](c2ccc(-c3cccnc3)cc2)[C@H](CO)N1C(=O)Nc1ccc(F)cc1,·,0,·,-7,2.7*,·,0.067[42 µM],i,
COc1ccc2c3c(n(C)c2c1)[C@H](CO)NCC31CN(S(=O)(=O)c2ccccc2)C1,·,·,·,10,0,·,·,·,
O=[N+]([O-])c1ccc(Cl)c(S(=O)(=O)Nc2ccc(S(=O)(=O)N3CCOCC3)cc2)c1,-2,-8,3,2,2.2*,5,0.15,i,
COCCNC(=O)C[C@@H]1C[C@@H]2c3cc(NC(=O)CC4CC4)ccc3O[C@@H]2[C@@H](CO)O1,·,-1,·,0,0,·,·,·,
Cc1noc(C)c1S(=O)(=O)Nc1ccc2c(c1)CC(=O)N([C@H](C)CO)C[C@H](C)[C@@H](CN(C)S(=O)(=O)c1ccccc1)O2,·,5,·,-1,0,·,·,·,
O=C(C1CC1)N1C[C@H]2[C@@H](c3ccccc31)[C@@H](CO)N2C(=O)Nc1cccc(F)c1,·,2,·,-8,0,·,·,·,
